Experimental data from PMC4336329 (PLoS ONE, 2015).
Out of some 310,000 compounds screened, about 14,000 (4.5%) showed an effect of 50% or more. The effect is printed as a negative number. The entries come from a sample that favours strong results as a whole.

What follows are molecules tested against human ether-à-go-go-related gene (hERG) potassium channel (human, UniProt Q12809) (assay: primary screen, population patch clamp on CHO cells stably expressing hERG; higher = less effect of the substance).
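Note: peak tail current of the secondary pulse compared with the same well before compound.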

Chain of human ether-à-go-go-related gene (hERG) potassium channel (Q12809 whole entry, looked up): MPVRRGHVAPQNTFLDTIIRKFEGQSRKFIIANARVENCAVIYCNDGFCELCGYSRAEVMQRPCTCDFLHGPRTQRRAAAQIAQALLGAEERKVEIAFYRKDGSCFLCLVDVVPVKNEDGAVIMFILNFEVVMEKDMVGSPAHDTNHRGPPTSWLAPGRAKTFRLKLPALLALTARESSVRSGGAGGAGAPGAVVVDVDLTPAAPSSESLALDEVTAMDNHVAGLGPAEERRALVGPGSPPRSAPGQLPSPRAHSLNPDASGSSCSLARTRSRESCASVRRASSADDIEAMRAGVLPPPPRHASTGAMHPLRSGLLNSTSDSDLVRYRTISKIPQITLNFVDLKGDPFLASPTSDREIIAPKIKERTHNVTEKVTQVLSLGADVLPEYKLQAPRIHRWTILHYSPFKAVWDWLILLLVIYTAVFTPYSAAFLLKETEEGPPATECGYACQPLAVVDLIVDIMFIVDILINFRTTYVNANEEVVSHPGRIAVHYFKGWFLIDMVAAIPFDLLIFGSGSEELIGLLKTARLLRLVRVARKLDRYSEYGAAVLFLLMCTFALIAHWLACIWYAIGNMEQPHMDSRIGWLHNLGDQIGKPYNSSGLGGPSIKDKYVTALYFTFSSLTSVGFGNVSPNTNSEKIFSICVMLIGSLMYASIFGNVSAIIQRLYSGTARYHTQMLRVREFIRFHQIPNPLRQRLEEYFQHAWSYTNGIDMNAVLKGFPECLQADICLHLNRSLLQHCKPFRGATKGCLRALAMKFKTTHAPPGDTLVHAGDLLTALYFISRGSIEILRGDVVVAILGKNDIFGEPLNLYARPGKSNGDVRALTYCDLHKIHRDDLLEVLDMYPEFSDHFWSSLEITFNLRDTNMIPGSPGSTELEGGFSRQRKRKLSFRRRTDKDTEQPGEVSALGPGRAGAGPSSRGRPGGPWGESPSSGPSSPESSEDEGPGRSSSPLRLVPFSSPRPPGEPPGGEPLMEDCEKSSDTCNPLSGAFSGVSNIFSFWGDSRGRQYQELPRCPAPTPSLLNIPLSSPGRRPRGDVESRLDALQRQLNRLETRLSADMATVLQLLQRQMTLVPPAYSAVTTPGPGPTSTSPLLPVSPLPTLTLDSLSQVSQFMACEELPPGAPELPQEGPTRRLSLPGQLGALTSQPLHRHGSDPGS

Row | SMILES | hERG current change (%, negative = inhibition) at 10uM
1 | COc1cccc(-n2c(SCC(=O)NC(C)(C)C)nnc2-c2ccoc2C)c1 | -64.5%
2 | CCOC(=O)c1[nH]ncc1CN1CCC(Cc2cccc(OC)c2)(C(=O)OCC)CC1 | -37.6%
3 | O=C(N/C(=C/c1cccs1)C(=O)N1CCCC1)c1ccccc1 | 6.44%
4 | CN(C)CCCN1C(=O)c2cccc3c(Br)ccc(c23)C1=O | -66.4%
5 | CCOc1ccc(CNC(=O)C(=O)c2cn(CC(=O)N3CCOCC3)c3ccccc23)cc1OC | 17.1%
6 | c1ccc(Cc2nnc(N3CCCCC3)c3ccccc23)cc1 | -26.7%
7 | CC(C)(Oc1ccc(Cl)cc1)C(=O)NCCN1C(=O)S/C(=C/c2cccnc2)C1=O | -62.9%
8 | Cc1cc(C)cc(-c2nnc(SCC(=O)NCc3cccs3)o2)c1 | 4.21%
9 | Cc1ccc(N/N=C(\C#N)C(=N)N2CCCCCC2)cc1 | 12.7%
10 | Cc1cccc(N2C(=O)NC(=O)/C(=C\c3cc(C)n(-c4sc5c(c4C#N)CCCC5)c3C)C2=O)c1C | 4.35%
11 | O=C(Nc1ccc(N2CCN(C(=O)c3ccccc3)CC2)c(Cl)c1)c1ccco1 | -29.5%
12 | C[C@]1(C(=O)NCCCNc2ncc(C(F)(F)F)cc2Cl)C=C[C@@H](Cc2ccccc2)N1C(=O)c1ccccc1 | 7.01%
13 | CS(=O)(=O)c1ccc(Cl)c(NC(=O)COC(=O)c2cccc(S(=O)(=O)N3CCCC3)c2)c1 | -51.5%
14 | CC1Sc2ccc(S(=O)(=O)N3CCC(C(=O)N(C)Cc4ccco4)CC3)cc2NC1=O (stereo not shown) | -24.7%
15 | COc1ccc(C(=O)NC(=S)NNC(=O)COc2ccccc2)cc1 | -2.47%
16 | CCOC(=O)N1CCN(S(=O)(=O)c2cc3c(cc2C)NC(=O)CO3)CC1 | -36.2%
17 | CCN(Cc1ccccc1)C(=O)c1cccnc1 | 2.64%
18 | Cc1csc(NC(=O)CSc2nnc(-c3ccncc3)n2C)n1 | -17.5%
19 | Cc1ccccc1C(=O)Nc1ccccc1N1CCN(C(=O)c2ccccc2)CC1 | -74%
20 | Nc1cc(-c2ccc(Cl)cc2)nn1S(=O)(=O)c1ccc(Cl)cc1 | 19.1%
21 | O=C(CN(Cc1ccco1)C(=O)CNS(=O)(=O)c1ccc(Cl)cc1)NCc1ccco1 | -55.4%

Row | SMILES | hERG current change (%, negative = inhibition) at 10uM
22 | Cn1c(CN2CCOCC2)nc2cc(NC(=O)c3ccccc3Cl)ccc21 | -10.4%
23 | CCOc1ccc(Nc2ccc3nonc3c2[N+](=O)[O-])cc1 | 10.6%
24 | Cc1ccc(C)c(S(=O)(=O)N2CCN(c3nc(CN4CCOCC4)nc4sc(C)c(C)c34)CC2)c1 | -57.1%
25 | C=CCCC(=O)Nc1nc(C)c(-c2csc(Nc3ccc(Cl)cc3)n2)s1 | 14.9%
26 | Cc1ccc(OCC(=O)N(Cc2ccco2)C2CCS(=O)(=O)C2)cc1 (stereo not shown) | -13%
27 | Cc1csc(N2CCN(c3cc4c(cc3Cl)nc(-c3ccncc3)n4CCCN3CCCC3)CC2)n1 | -64.8%
28 | Cl.c1ccc(CCN=C2CCCc3c2[nH]c2ccccc32)cc1 | -73.2%
29 | Br.Cc1nc(-c2ccc(C(=O)O)cc2)cs1 | 7.39%
30 | OCCN(CCO)CC(O)COc1ccc(Br)cc1 (stereo not shown) | 3.82%
31 | O=C(O)C(=O)O.c1ccc(CNCCc2ccc3c(c2)OCO3)nc1 | 2.74%
32 | CCc1ccc(NS(=O)(=O)c2ccc3[nH]cc(C(=O)NCC4CCCO4)c(=O)c3c2)cc1 (stereo not shown) | 15.4%
33 | CCN1CCN(c2nc3c(c(=O)n(C)c(=O)n3C)n2CCSc2ncccn2)CC1 | 3.51%
34 | COc1cccc(/C=N/NC(=O)c2ccc(N3CCCC3=O)cc2)c1 | -19.8%
35 | Cc1nc(C)c(-c2ccc(SCc3cccc(F)c3)nn2)s1 | -50.6%
36 | COc1ccc(S(=O)(=O)N2CCN(CC(=O)Nc3ccc(F)c(F)c3)CC2)cc1 | -66.4%
37 | CCN(C(=O)CSc1nc2ccccc2o1)C1CCS(=O)(=O)C1 (stereo not shown) | -3.25%
38 | CC(Oc1ccccc1)C(=O)N1CCN(C(=O)C(C)Oc2ccccc2)CC1 (stereo not shown) | 8.52%
39 | Cn1ccnc1SCC(=O)n1c2c(c3ccccc31)CCCC2 | -4.61%
40 | CCCCNC(=O)CSc1cc(=O)n(C)c2ccccc12 | 4.11%
41 | COc1cc(/C=C(/C#N)c2nc3ccccc3[nH]2)ccc1OC(=O)c1ccco1 | -6.24%
42 | CCOCCCNC(=O)Cc1ccc(OC)c(OC)c1 | 14.1%

Row | SMILES | hERG current change (%, negative = inhibition) at 10uM
43 | O=C(NCC1OCCCN1S(=O)(=O)c1ccc(F)cc1)C(=O)NC1CCCC1 (stereo not shown) | -15.8%
44 | Cc1cc(C)nc(-n2nc(C)cc2NC(=O)CN2CCCC2)n1 | -34.1%
45 | COc1ccc(OC)c(CN2CCCC(C(=O)c3ccccc3SC)C2)c1 (stereo not shown) | -75.9%
46 | Cc1ccc(CC(=O)NCc2ccc3c(c2)OCO3)cc1 | 2.24%
47 | O=C(CNC(=O)c1ccc(Cl)cc1)c1ccc(Cl)cc1 | 7.28%
48 | CCOc1ccccc1C(=O)NC(C(=O)NCc1ccc(F)cc1)C(C)C (stereo not shown) | -14.7%
49 | COC(=O)/C=C1\SC(=Nc2ccccc2)NC1=O | 9.64%
50 | Cc1cc(OCC(=O)NCc2ccccn2)c2c(C)cc(=O)oc2c1 | -7.15%
51 | CCOc1ccccc1N1CCN(Cc2ccc(OC)c(OC)c2)CC1 | -69.2%
52 | COCCN(C(=S)Nc1cccc(Cl)c1C)C(C)c1ccco1 (stereo not shown) | -15.4%
53 | COc1ccc(NC(=O)CSCC(=O)N(C)CC(=O)Nc2ccc(Cl)c(C(F)(F)F)c2)cc1 | -68.6%
54 | O=C(CN1CC=C(c2ccccc2)CC1)Nc1cc(Cl)ccc1Cl | -12.8%
55 | CCOC(=O)C1(CC2CCCCO2)CCN(S(=O)(=O)c2ccc(OC)cc2)CC1 (stereo not shown) | -38.3%
56 | Cc1cc(C(=O)COC(=O)C(C)NC(N)=O)c(C)n1Cc1ccco1 (stereo not shown) | 10.5%
57 | Cc1ccc(S(=O)(=O)N(C)C)cc1NC(=O)COC(=O)CCC1CCCC1 | -18.5%
58 | COc1cccc(NC(=O)CN(C)CC(=O)NC(C)c2ccccc2)c1 (stereo not shown) | -8.48%
59 | CCN(CC)CCN(C(=O)c1c(F)cccc1F)c1nc2cc(C)cc(C)c2s1.Cl | -11.1%
60 | COc1ccc(CNC(=O)c2ccc3c(c2)N(C)CCS3)cc1 | -2.44%
61 | O=C(CN(Cc1ccc(F)cc1)C(=O)CCC(=O)Nc1nccs1)NCc1ccc(F)cc1 | -50.5%
62 | CC(=O)c1ccc(OCc2cc(C(=O)N(C)Cc3nc4c(C)cccc4[nH]3)no2)cc1 | -10.7%
63 | COc1ccc(C(CNC(=O)CCNC(=O)c2ccccc2OC)N2CCCC2)cc1 (stereo not shown) | -14.1%

Row | SMILES | hERG current change (%, negative = inhibition) at 10uM
64 | CCn1c(SCC(=O)Nc2ccc(OC)cc2)nc2nc3c(cc2c1=O)COC(C)(C)C3 | -72.6%
65 | Cc1csc(CN(C)C(=O)C2CCC(=O)N(CCCc3ccccc3)C2)n1 (stereo not shown) | -5.37%
66 | COc1ccc(N(CC(=O)Nc2ccc3c(c2)OCCO3)S(=O)(=O)c2c(C)noc2C)cc1 | -6.74%
67 | CN1C(C(=O)NCCc2cccs2)CC2Cn3c(nc4cc(Cl)c(Cl)cc43)C21 (stereo not shown) | -63.6%
68 | CCN1CCN(c2nc(Nc3ccc(OC)cc3)nc(N)c2[N+](=O)[O-])CC1 | -32.2%
69 | Cn1c(CNc2ccccc2)nc2ccccc21 | 4.27%
70 | COC(=O)C1CCN(CC(=O)Nc2cc(Cl)ccc2OC)CC1 | -19%
71 | CC(C)CC(C(=O)NCC1CCCO1)N(C(=O)Cn1nnc(-c2ccc(F)cc2)n1)c1cccc(C(F)(F)F)c1 (stereo not shown) | -0.701%
72 | COc1cccc2c(=O)cc(C)n(CC(=O)Nc3ccc(Br)cc3)c12 | 12.8%
73 | Cc1ccc(NC(=O)c2ccc(NCCN)c([N+](=O)[O-])c2)cc1Cl | -14.3%
74 | O=C(O)c1ccc(Cl)c(S(=O)(=O)N2CCCCCC2)c1 | -8.34%
75 | CCOc1ccc(/C=C2\SC(=S)N(NC(=O)c3ccncc3)C2=O)cc1OC | 16.9%
76 | CC(C)C(=O)Nc1ccccc1N1CCN(C(=O)c2ccccc2)CC1 | -14.2%
77 | CC1CC(C)CN(S(=O)(=O)N2CCCC(C(=O)NCCCN3CCCCC3C)C2)C1 (stereo not shown) | -9.36%
78 | COc1ccc(NC(=O)COc2ccc(-c3nn(C)c(=O)c4ccccc34)cc2)cc1 | 18.2%
79 | Cc1ncc(CN2CCC(n3nccc3NC(=O)c3ccccc3)CC2)s1 | -19%
80 | Cc1ccccc1C(=O)c1cccn1CC(=O)NCCC1=CCCCC1 | 20.5%
81 | COCCNC(=O)C1CCN(C(=O)C2CC(=O)N(c3ccc(C)cc3)C2)CC1 (stereo not shown) | 7.39%
82 | OC1(c2ccc3c(c2)OCO3)CCN(Cc2ccccn2)CC1 | -6.96%
